Data on 39 compounds can be found in PubChem BioAssay AID720706 (Broad Institute, 2013).

The whole screen tested about 350,000 compounds, of which about 5,500 (1.6%) were called active.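 How the source made its calls: active means significant combined selectivity score with lowered wild-type GFP, culture density cut under 30%, mutant RFP and density less affected; inactive means any of these conditions unmet.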 What follows is part of a selection rich in actives, with near analogues and random picks from the rest.

This test in a line: reduced GFP signal of wild-type E. coli, primary screen, bacterial rRNA inhibitor project, GFP/RFP fluorescence, OD600, single point (AID 720706). Particulars: E. coli WT GFP vs humanized-ribosome RFP mutants, 24 h; GFP signal change (wild-type ribosome): stronger effect = lower value, DMSO median 0, no signal -100; OD600 change: measured here: OD600 growth, DMSO median 0, no signal -100; RFP signal change: measured here: RFP humanized mutant strains, DMSO median 0, no signal -100, concentration not given here.
Turning to `COc1ccc(C#Cc2ccc([C@@H]3[C@H](CO)N4C(=O)CN(C(C)=O)C[C@@H]34)cc2)cc1`, the GFP signal change (wild-type ribosome) is -2.96% (inactive), the OD600 change amounted to -13.2% and the RFP signal change is -2.12%.
As for `CCCNC(=O)N1C[C@H]2[C@@H](c3ccccc31)[C@H](CO)N2C(=O)NC(C)C`, the GFP signal change (wild-type ribosome) is 2.8% (inactive), the OD600 change was determined as 10.8% and the RFP signal change is 1.99%.
On to `Cc1noc(C)c1S(=O)(=O)N(C)C[C@@H]1OCCCC[C@H](C)Oc2ccc(NC(=O)CCC(F)(F)F)cc2C(=O)N([C@H](C)CO)C[C@H]1C`, for which the GFP signal change (wild-type ribosome) is -0.425% (inactive), the OD600 change was found to be 1.3% and the RFP signal change was found to be 2.1%.
As to `CN1c2ccc(Br)cc2[C@H]2[C@H](CCN2S(=O)(=O)c2ccc(F)cc2)[C@@H]1CO`, the GFP signal change (wild-type ribosome) was -56.1% (inactive), the OD600 change is -75.9% and the RFP signal change is -12.6%.
Regarding `CCNC(=S)N1CCN(CCN=CC2=C(O)CC(C)(C)CC2=O)CC1`, the GFP signal change (wild-type ribosome) was 9.96% (inactive), the OD600 change was determined as 0.25% and the RFP signal change is -7.06%.
Consider `Nc1nc(SCC(=O)NCCN2CCOCC2)nc2sc3c(c12)CCC3`, for which the GFP signal change (wild-type ribosome) is 4% (inactive), the OD600 change was 8.61% and the RFP signal change was -0.37%.
Consider `CCS(=O)(=O)Nc1ccc2c(c1)C(=O)N(C)[C@@H]1CC[C@H](CC(=O)N3CCCCC3)O[C@@H]1CO2`, for which the GFP signal change (wild-type ribosome) is -0.591% (inactive), the OD600 change is -4.1% and the RFP signal change is -3.67%.
Consider `C[C@@H](NC(=O)C[C@@H]1CC[C@H]2[C@@H](COC[C@@H](O)CN2C(=O)Nc2cccc(F)c2)O1)c1ccccc1`, for which the GFP signal change (wild-type ribosome) is -11.5% (inactive), the OD600 change was found to be -6.23% and the RFP signal change is 5.17%.
The like results for `CCCNC(=O)c1cc2c(c(-c3cccc(-c4ccc(F)cc4)c3)n1)[C@@H](CCO)N([S@](=O)C(C)(C)C)C2` were, in that order, -7.84% (inactive), -6.59% and 26.4%.
On the same counts, the results for `COc1ccc(N2CCN(C(=O)CCSCc3ccccc3F)CC2)cc1` are -33% (active), -17.7% and -1.41%.
As to `Cc1ccc(NS(=O)(=O)c2ccc(-c3coc(C)n3)cc2)c(C)c1`, the GFP signal change (wild-type ribosome) is -8.02% (inactive), the OD600 change came out at 1.15% and the RFP signal change turned out to be 7.38%.
Take `COc1ccccc1Oc1nc(-c2cccnc2)nc2ccccc12`: the GFP signal change (wild-type ribosome) was -34.3% (active), the OD600 change is -23.4% and the RFP signal change stood at -3.61%.
On the same counts, the results for `O=C(COC(=O)c1ccc(O)cc1O)c1ccc2c(c1)OCCO2` are -13.2% (inactive), -20.4% and 0.835%.
On the same counts, the results for `CCOc1ccc(-c2cc(C(=O)N/N=C/c3ccc(O)cc3)c3ccccc3n2)cc1` are 12.1% (inactive), 6.6% and 2.19%.
On the same counts, the results for `COc1ccccc1NC(=O)N[C@H]1CC[C@@H](CCn2cc(C3(O)CCCC3)nn2)O[C@@H]1CO` are -0.097% (inactive), 0.829% and -2.3%.
On to `Cc1noc(C)c1NC(=O)N(C)C[C@H]1OCCCC[C@@H](C)Oc2ccc(NC(=O)NC(C)C)cc2C(=O)N([C@@H](C)CO)C[C@H]1C`, for which the GFP signal change (wild-type ribosome) was -0.208% (inactive), the OD600 change amounted to -7.75% and the RFP signal change is -1.31%.
With `CC1CCCC(NC(=O)COC(=O)[C@@H]2CC(O)CN2S(=O)(=O)c2ccc3c(c2)OCCO3)C1C` (some centres not stated), the GFP signal change (wild-type ribosome) is -31.5% (active), the OD600 change is -14.6% and the RFP signal change was -2.13%.
The like results for `CC1(C(=O)NCc2ccco2)Cc2c(-c3ccc4c(c3)OCO4)ccnc2O1` (configuration not stated) were, in that order, 10.2% (inactive), 0.265% and -2.19%.
In the case of `CNC[C@H]1OCCCC[C@@H](C)Oc2ccc(NS(=O)(=O)c3ccc(F)cc3)cc2C(=O)N([C@H](C)CO)C[C@H]1C`, the GFP signal change (wild-type ribosome) is 2.84% (inactive), the OD600 change came out at 7.37% and the RFP signal change was -0.102%.
On the same counts, the results for `COc1ccc(-n2cnnc2SCC(=O)Nc2cccc(S(N)(=O)=O)c2)cc1` are 5.58% (inactive), 7.26% and -1.5%.
Consider `Cc1nn(-c2ccccc2)c(C)c1/C=C/C(=O)OC(C)C(N)=O` (configuration not stated), for which the GFP signal change (wild-type ribosome) is 0.439% (inactive), the OD600 change was -2.9% and the RFP signal change was -0.31%.
For the compound `Brc1ccc2c(c1)[C@H]1OCC[C@H]1[C@@H](c1cccs1)N2`, the GFP signal change (wild-type ribosome) is -43.8% (active), the OD600 change is -30.6% and the RFP signal change was -11.9%.
With `S=C(c1ccc(-c2ccccc2)o1)N1CCCCC1`, the GFP signal change (wild-type ribosome) was -28.2% (active), the OD600 change was -14.7% and the RFP signal change stood at -0.16%.
Turning to `COc1ccc(-c2cn(CC[C@@H]3CC[C@@H](NS(=O)(=O)c4ccccc4C)[C@H](CO)O3)nn2)cc1`, the GFP signal change (wild-type ribosome) is -0.161% (inactive), the OD600 change came out at 0.015% and the RFP signal change is 1.23%.
Regarding `NC(=O)c1ccc(CN2CCC(Cc3ccccc3)CC2)cc1`, the GFP signal change (wild-type ribosome) is 20.9% (inactive), the OD600 change was found to be 10.4% and the RFP signal change was determined as 1.24%.
In the case of `Cc1[nH]c2ccccc2c1SCC(=O)Nc1nccs1`, the GFP signal change (wild-type ribosome) is -21.9% (active), the OD600 change is -16.9% and the RFP signal change was -2.17%.
`CC(C)NC(=O)Nc1ccc2c(c1)C(=O)N([C@H](C)CO)C[C@@H](C)[C@H](CN(C)S(C)(=O)=O)O2`: the GFP signal change (wild-type ribosome) was 0.569% (inactive), the OD600 change turned out to be 1.03% and the RFP signal change was -2.66%.
On the same counts, the results for `COc1ccc(NC(=O)N(C)C[C@H]2OCCCC[C@H](C)Oc3ccc(NC(=O)NC4CCCCC4)cc3C(=O)N([C@@H](C)CO)C[C@@H]2C)cc1` are 1.21% (inactive), 2.03% and 2.63%.
On to `COc1ccc(C(=O)C2CCCN(C(=O)c3ccc(OC)o3)C2)c(C)c1` (configuration not stated), for which the GFP signal change (wild-type ribosome) is -3.94% (inactive), the OD600 change was -8.41% and the RFP signal change was determined as -1.22%.
In the case of `C[C@H](CO)N1C[C@H](C)[C@H](CN(C)C(=O)C2CC2)Oc2cc(-c3cccnc3)ccc2S1(=O)=O`, the GFP signal change (wild-type ribosome) was -1.18% (inactive), the OD600 change is 3.4% and the RFP signal change was 0.533%.
As to `CC(C)(C)[S@](=O)N1Cc2cc(C(=O)N[C@@H]3CCN(Cc4ccccc4)C3)nc(-c3cccc(-c4ccncc4)c3)c2[C@@H]1CCO`, the GFP signal change (wild-type ribosome) was 1.13% (inactive), the OD600 change was found to be 9.43% and the RFP signal change is -4.39%.
As to `O=C(C1CCCCC1)N1CC(=O)N2[C@H](CO)[C@H](c3ccc(-c4ccccc4F)cc3)[C@H]2C1`, the GFP signal change (wild-type ribosome) was -9.7% (inactive), the OD600 change was -39.9% and the RFP signal change came to 0.225%.
On the same counts, the results for `CO[C@@H]1CN(C)C(=O)c2cc(NS(=O)(=O)c3ccccc3)ccc2OC[C@@H](C)N(C(=O)NC(C)C)C[C@@H]1C` are 1.8% (inactive), -5.96% and -2.55%.
As to `COc1cc(NC(=S)NCc2ccco2)c(OC)cc1Cl`, the GFP signal change (wild-type ribosome) is 4.76% (inactive), the OD600 change came to 2.73% and the RFP signal change was 1.65%.
The like results for `C[C@@H]1CN([C@@H](C)CO)C(=O)c2cc(N(C)C)ccc2O[C@@H](C)CCCCO[C@@H]1CN(C)C(=O)CCC(F)(F)F` were, in that order, -1.52% (inactive), -0.235% and 1.42%.
For the compound `O=C(CCC(=O)c1cccs1)NC1CCCCCC1`, the GFP signal change (wild-type ribosome) is 13.3% (inactive), the OD600 change was 16.6% and the RFP signal change stood at 0.589%.
Consider `C[C@H](CO)N1C[C@H](C)[C@@H](CN(C)S(C)(=O)=O)Oc2ccc(NC(=O)Nc3ccc4c(c3)OCO4)cc2CC1=O`, for which the GFP signal change (wild-type ribosome) was -0.075% (inactive), the OD600 change turned out to be 5.52% and the RFP signal change is 1.12%.
As to `Cc1cccc(CSc2nc3c(c(=O)n2C)SCC3)c1`, the GFP signal change (wild-type ribosome) was -33.5% (active), the OD600 change was -21% and the RFP signal change is -2.49%.
The like results for `O=S(=O)(NCC[C@H]1CC[C@@H](NS(=O)(=O)c2ccccc2Cl)[C@@H](CO)O1)c1ccc(Cl)cc1` were, in that order, -2.84% (inactive), -5.01% and 0.345%.
